A selection: hits, their analogues and other compounds. The true share with any hit is near 4%.
RecA intein inh – Mtb RecA intein splicing inhibitors, primary screen, biochemical, fluorescence, HTS; cell-free RecA intein splicing; inhibition, % (test concentration not listed); actives 0.75% (n = 290,000); in the data active = inhibition above about 30%; inconclusive = no clear call, values can overlap the other calls;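 note: 0% = vehicle wells and 100% = reference inhibitor control wells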
Mtb FBA inh – Mtb FBA enzyme inhibitors, primary screen, biochemical, fluorescence, strain H37Rv; purified M. tuberculosis FBA, fluorescence read-out; actives 2.3% (n = 360,000); Fructose-bisphosphate aldolase (Mycobacterium tuberculosis (strain ATCC 25618 / H37Rv)), …; inhibition, % at 1 µM; in the data active = inhibition above about 27%;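 note: 0% = vehicle and 100% = reference inhibitor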
Rv3671c inh – Rv3671c serine protease inhibitors, primary screen, biochemical, fluorescence polarization, M. tuberculosis H37Rv | P9WHR9 | inhibition, % at 5.96 µM | actives 0.048% (n = 320,000) | AID 2606, 2010; in the data active = inhibition above about 38%;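 note: extracellular domain of Rv3671c used as enzyme; 0% = enzyme with DMSO and 100% = no enzyme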
UGM FP inh – M. tuberculosis UGM enzyme inhibitors, primary screen, biochemical, fluorescence polarization, single point; UDP-galactopyranose mutase (Mycobacterium tuberculosis (strain ATCC 25618 / H37Rv)), …; actives 0.06% (n = 320,000); purified UGM, fluorescence polarization probe displacement; inhibition, % at 10 µM; in the data active = inhibition above about 10%, passing the limit was not always enough; inconclusive = no clear call, values can overlap the other calls
Target sequence (P9WIQ1 whole entry, looked up): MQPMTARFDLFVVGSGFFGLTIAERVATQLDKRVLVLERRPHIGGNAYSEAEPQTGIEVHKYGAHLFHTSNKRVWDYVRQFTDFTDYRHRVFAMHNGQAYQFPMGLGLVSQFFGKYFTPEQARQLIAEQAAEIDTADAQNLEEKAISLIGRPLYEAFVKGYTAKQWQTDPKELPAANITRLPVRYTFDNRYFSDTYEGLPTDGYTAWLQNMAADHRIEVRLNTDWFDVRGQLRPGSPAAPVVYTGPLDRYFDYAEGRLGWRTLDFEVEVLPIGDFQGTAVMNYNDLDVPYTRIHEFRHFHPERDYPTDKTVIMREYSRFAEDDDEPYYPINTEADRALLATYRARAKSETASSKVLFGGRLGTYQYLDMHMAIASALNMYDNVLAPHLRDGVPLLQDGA
GDH-TPI counter-1 – GDH-TPI coupling enzyme inhibitors, primary screen, artefact control for M. tuberculosis FBA inhibitor project, biochemical, absorbance, full deck; GDH-TPI coupled enzyme counterscreen, NADH absorbance; inhibition, % at 4.8 µM; actives 1.2% (n = 360,000); in the data active = inhibition above about 30%;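 note: 0% = DMSO wells and 100% = wells lacking the enzyme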
Mtb betalactam – beta-lactam sensitization of Mtb H37Rv, H37Rv | AID 434955, 2010 | M. tuberculosis H37Rv growth with meropenem, percent inhibition | actives 0.27% (n = 330,000) | inhibition, % at 25 µM;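 note: growth measured after seven days incubation then overnight dye step; 0% = bacteria only wells and 100% = bacteria with antibiotic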
Mtb FBA inh conf – M. tuberculosis aldolase blockers, biochemical, fluorescence, strain H37Rv, confirmation. shares compounds with Mtb FBA inh. purified M. tuberculosis FBA, fluorescence read-out. inhibition, % at 1 µM. actives 78% (n = 5,600); in the data active = inhibition above about 27%;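 note: 0% = vehicle wells and 100% = reference inhibitor wells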
GDH-TPI counter-2 – GDH-TPI coupling enzyme inhibitors, artefact control for M. tuberculosis FBA inhibitor project, biochemical, fluorescence, high throughput | shares compounds with Mtb FBA inh | GDH-TPI coupled enzyme counterscreen | inhibition, % at 1 µM | actives 81% (n = 5,600) | AID 652141, 2013; in the data active = inhibition above about 10%
GDH-TPI dose – GDH-TPI coupling enzyme inhibitors, dose response, artefact control for M. tuberculosis FBA inhibitor project, biochemical, fluorescence, IC50. shares compounds with Mtb FBA inh. GDH-TPI coupled enzyme assay, artifact counterscreen. IC50, µM. actives 79% (n = 170). AID 652145, 2013
Active calls of the source: *; ? = inconclusive; . = no result given; + = active, no number. Unless noted, the rule behind the calls is not given here.

SMILES | RecA intein inh | Mtb FBA inh | Rv3671c inh | UGM FP inh | GDH-TPI counter-1 | Mtb betalactam | Mtb FBA inh conf | GDH-TPI counter-2 | others
CCOC(=O)c1[nH]cnc1C(=O)Nc1ccc(C)cc1 | -1 | 1 | 3 | -1 | 9 | 73 | . | .
Cc1ccccc1NC(=O)C(C)N1C(=O)c2ccccc2C1=O (configuration not stated) | . | 6 | 5 | 0 | 11 | 0 | . | .
COc1ccc2oc(C(=O)OCC(=O)NC3CCS(=O)(=O)C3)c(C)c2c1 (configuration not stated) | . | 53* | . | . | 6 | . | 167* | 104*
CC(C)C[C@H]1CN=C(Nc2ccccc2)N1CC1CCCCCC1 | . | 1 | -11 | 1 | 6 | 0 | . | .
Cc1ccc(N2N=C(c3ccc(F)cc3)CC2c2ccco2)cc1 (configuration not stated) | -4 | 62* | -10 | -2 | 10 | 3 | 112* | 96*
COc1ccc2c(c1)C[C@]1(C)c3ccccc3C(=O)N(Cc3ccccc3)[C@H]21 | . | -1 | . | . | 2 | . | . | .
Cc1cc(OCC(=O)NC(Cc2ccc(Cl)cc2)C(=O)O)c2c(C)c(C)c(=O)oc2c1 (configuration not stated) | -2 | 60* | -1 | 3 | 13 | 1 | 186* | 143*
Cc1[nH]nc2c1-c1nc3ccccc3nc1C(C)(C)C2 | 0 | 38* | -13 | -1 | 25 | 75 | 16 | 18*
O=S(=O)(Nc1ccc(-c2cn3cccnc3n2)cc1)c1ccccc1 | 2 | 64* | -6 | 1 | 16 | 1 | 10 | -7
COc1ccc2c(C)cc(SCC(=O)Nc3cc(C(N)=O)cc(C(N)=O)c3)nc2c1 | -1 | -1 | -30 | -1 | 0 | 2 | . | .
O=C(N/N=C/c1ccc(F)cc1)c1cc(-c2ccc3c(c2)OCO3)n[nH]1 | -2 | -1 | -6 | 2 | -2 | 0 | . | .
Cc1[nH]nc2c1C(c1ccsc1)C1=C(CC(C)(C)CC1=O)N2 (configuration not stated) | -5 | 55* | 5 | 4 | 23 | 1 | 51* | 38*
O=C(CCS(=O)(=O)c1ccccc1)N1CCCc2ccccc21 | 3 | 1 | -5 | 1 | -7 | 0 | . | .
O=C(O)c1ccc2c(c1)C(=O)N(c1ccc(Cl)cn1)C2=O | 0 | 2 | 6 | 2 | 5 | -2 | . | .
COCC(=O)N1CCCC(C(=O)c2ccc(-c3ccccc3)cc2)C1 (configuration not stated) | -2 | 3 | -3 | 0 | 4 | -4 | . | .
Cc1[nH]c(SCC(=O)c2c(N)n(C)c(=O)n(C)c2=O)nc1Cc1ccccc1 | . | 4 | -3 | 2 | 5 | -8 | . | .
CCO[C@H]1OC(C(=O)NC2CC2)=C[C@@H](c2ccccc2)[C@@H]1CCCO | 1 | -1 | 0 | 0 | 4 | -6 | . | .
Cc1cccc(OCC(=O)Nc2ccc3c(C)cc(=O)oc3c2)c1 | 0 | 15 | 10 | -1 | 15 | -12 | . | .
C=Cc1ccc(Cn2nc(-c3ccccc3)ccc2=O)cc1 | 1 | 0 | -13 | -2 | -2 | 0 | . | .
COC(=O)C1=CN(Cc2ccc(OC)cc2)C=C(C(=O)OC)C1c1cc(OC)c(OC)c(OC)c1 | -17 | 48* | -3 | 0 | 1 | 0 | 88* | 64*
CC(C)CCNC(=O)c1cc(-c2cccs2)nc2ccccc12 | 0 | 65* | -2 | -1 | 11 | 6 | -2 | -4
OC(CNCC1(N2CCCCC2)CCCCC1)COc1ccc(Cl)cc1Cl (configuration not stated) | 0 | -2 | -4 | -2 | 1 | -3 | . | .
CCN(C(=O)c1ccc2c(OC)n(CC)nc2c1)c1ccc(OC)cc1 | -27 | 31* | 1 | 1 | 3 | 2 | -3 | -5
O=c1[nH]cnc2nn(-c3ccccc3)nc12 | -5 | 99* | -3 | 0 | 19 | 5 | 9 | 6
CC1CCCCC1NC(=O)COC(=O)c1ccc(S(=O)(=O)N2CCOCC2)cc1 (configuration not stated) | -1 | 0 | 2 | 0 | -2 | 3 | . | .
SMILES | RecA intein inh | Mtb FBA inh | Rv3671c inh | UGM FP inh | GDH-TPI counter-1 | Mtb betalactam | Mtb FBA inh conf | GDH-TPI counter-2 | others
Cc1noc(C)c1COC(=O)CCc1nc2ccccc2s1 | -1 | -4 | -8 | 0 | -2 | 51 | . | .
Fc1cccc2sc(Nc3nc4cc5c(cc4s3)OCO5)nc12 | 0 | 35* | 10 | -2 | 19 | 69 | 128* | 93*
CCN(CC)C(=O)c1cc2c(=O)n3cccc(C)c3nc2n1C | -14 | 57* | 1 | 1 | 21 | 2 | 122* | 107*
COc1ccc(-c2nc(C#N)c(NCc3ccccc3Cl)o2)cc1OC | 1 | 57* | 5 | 0 | 23 | 4 | 114* | 81*
C/C(=N\NC(=O)c1ccccc1)c1ccc2c(c1)OCO2 | -2 | 1 | 2 | 2 | -6 | 1 | . | .
CN1CCc2c(C#N)c(N3CCCCC3)nc(N3CCOCC3)c2C1 | -3 | . | 0 | 2 | . | -1 | . | .
O=C(NCc1ccc(Cl)cc1)c1ccc2ccccc2n1 | -1 | 65* | -6 | 0 | -2 | 2 | 137* | 118*
COc1cccc(C2C3=C(CC(C)(C)CC3=O)Nc3n[nH]c(C)c32)c1 (configuration not stated) | 0 | 43* | 1 | 2 | 13 | 0 | 161* | 131*
CCC1(C)Cc2[nH]c(=O)c(C#N)cc2CO1 (configuration not stated) | 0 | 69* | 3 | 2 | 7 | -8 | 2 | -1
COc1cccc(/C=N/NC(=O)c2[nH]nc3c2CCc2ccccc2-3)c1 | 4 | 0 | -31 | -4 | -1 | 72 | . | .
CC1(C)CC2CC(C)(CN2S(=O)(=O)c2ccccc2[N+](=O)[O-])C1 (configuration not stated) | . | -3 | 3 | 3 | 4 | -3 | . | .
Nc1c(C(=O)NCCc2ccccc2)c2nc3ccccc3nc2n1CCN1CCOCC1 | -22 | 27* | 1 | 1 | 5 | 99 | 73* | 53*
CCN(CC)c1ccc(/C=N/NC(=O)c2ccc(Br)o2)cc1 | 1 | -2 | 11 | 0 | 22 | 4 | . | .
COc1cc(-c2[nH]nc3c2C(c2ccoc2)C(C#N)=C(N)O3)cc(OC)c1OC (configuration not stated) | . | -1 | -12 | -2 | 10 | -2 | . | .
